Data taken from article PMC7862700, “An all-to-all approach to the identification of sequence-specific readers for epigenetic DNA modifications on cytosine”.

Key:
Assay in all cases: DAPPL (digital affinity profiling via proximity ligation, sequencing); 10 mM Tris-HCl pH 7.5, 50 mM NaCl, 1 mM DTT, 4% glycerol, room temperature, 30 min; GST-TFs on glutathione beads, 16-mer random dsDNA library, 0.1% formaldehyde crosslink after washing; high values mean tight binding
Details in all cases: protein: recombinant; tags: N-terminal GST; dsDNA, one strand shown
FLI1 = target: T1, FLI1 (Homo sapiens, UniProt Q01543 1-452)
T1 sequence: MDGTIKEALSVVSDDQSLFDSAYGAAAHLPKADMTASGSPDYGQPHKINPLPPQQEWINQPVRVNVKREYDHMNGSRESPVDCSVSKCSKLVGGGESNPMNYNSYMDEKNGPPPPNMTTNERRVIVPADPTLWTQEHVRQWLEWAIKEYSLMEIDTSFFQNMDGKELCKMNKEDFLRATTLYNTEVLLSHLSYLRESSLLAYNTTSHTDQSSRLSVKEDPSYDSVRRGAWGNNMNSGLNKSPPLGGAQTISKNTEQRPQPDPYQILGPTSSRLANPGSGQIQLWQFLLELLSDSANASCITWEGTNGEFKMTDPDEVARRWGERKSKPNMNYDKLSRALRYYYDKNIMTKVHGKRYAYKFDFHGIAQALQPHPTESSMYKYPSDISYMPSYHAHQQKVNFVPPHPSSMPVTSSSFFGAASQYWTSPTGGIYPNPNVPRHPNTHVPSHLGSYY
Method in brief: (§1)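 The binding signal reported is, for every hexamer, its read frequency for a factor over its read frequency for the tag-only sample. Reads came from pools of yeast-expressed, GST-fused human transcription factors on glutathione beads, barcoded with DNA and mixed with that sample, which were incubated with 200 nmole of a random double-stranded 16-mer DNA library in Tris/NaCl/DTT/glycerol buffer at room temperature for 30 min. After washing, the pools were crosslinked with 0.1% formaldehyde, proximity-ligated with BsaI/T4 ligase for 1 h at 37 °C, PCR-amplified and sequenced on an Illumina NextSeq500.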

ELK1 = target: T2, ELK1 (Homo sapiens, UniProt P19419 1-428)
T2 sequence: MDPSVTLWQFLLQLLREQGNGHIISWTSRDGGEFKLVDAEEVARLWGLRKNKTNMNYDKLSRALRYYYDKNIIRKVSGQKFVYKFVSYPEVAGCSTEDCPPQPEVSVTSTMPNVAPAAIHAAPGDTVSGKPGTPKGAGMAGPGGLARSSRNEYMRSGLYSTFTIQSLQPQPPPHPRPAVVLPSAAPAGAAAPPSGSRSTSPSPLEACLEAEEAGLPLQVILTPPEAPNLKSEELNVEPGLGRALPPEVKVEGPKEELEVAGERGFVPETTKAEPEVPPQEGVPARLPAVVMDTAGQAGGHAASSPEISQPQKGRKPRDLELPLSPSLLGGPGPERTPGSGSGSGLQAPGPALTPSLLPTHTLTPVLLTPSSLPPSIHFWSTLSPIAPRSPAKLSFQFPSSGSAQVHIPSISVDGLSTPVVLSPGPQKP
Method in brief: as §1

GABPA = target: T3, GABPA (Homo sapiens, UniProt Q06546 1-454)
T3 sequence: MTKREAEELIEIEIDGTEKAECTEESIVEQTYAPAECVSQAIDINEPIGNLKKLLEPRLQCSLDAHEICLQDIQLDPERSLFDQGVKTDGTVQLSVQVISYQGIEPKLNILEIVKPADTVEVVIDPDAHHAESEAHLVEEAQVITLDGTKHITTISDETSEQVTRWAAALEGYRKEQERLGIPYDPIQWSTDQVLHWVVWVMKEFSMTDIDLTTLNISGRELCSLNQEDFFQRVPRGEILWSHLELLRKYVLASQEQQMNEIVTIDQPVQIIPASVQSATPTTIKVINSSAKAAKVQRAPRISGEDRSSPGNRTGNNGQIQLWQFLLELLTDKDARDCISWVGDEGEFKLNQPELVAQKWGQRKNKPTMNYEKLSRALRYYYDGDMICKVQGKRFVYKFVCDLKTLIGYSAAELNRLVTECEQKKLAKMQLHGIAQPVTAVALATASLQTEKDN
Method in brief: as §1

ERG = target: T4, ERG (Homo sapiens, UniProt P11308 1-479)
T4 sequence: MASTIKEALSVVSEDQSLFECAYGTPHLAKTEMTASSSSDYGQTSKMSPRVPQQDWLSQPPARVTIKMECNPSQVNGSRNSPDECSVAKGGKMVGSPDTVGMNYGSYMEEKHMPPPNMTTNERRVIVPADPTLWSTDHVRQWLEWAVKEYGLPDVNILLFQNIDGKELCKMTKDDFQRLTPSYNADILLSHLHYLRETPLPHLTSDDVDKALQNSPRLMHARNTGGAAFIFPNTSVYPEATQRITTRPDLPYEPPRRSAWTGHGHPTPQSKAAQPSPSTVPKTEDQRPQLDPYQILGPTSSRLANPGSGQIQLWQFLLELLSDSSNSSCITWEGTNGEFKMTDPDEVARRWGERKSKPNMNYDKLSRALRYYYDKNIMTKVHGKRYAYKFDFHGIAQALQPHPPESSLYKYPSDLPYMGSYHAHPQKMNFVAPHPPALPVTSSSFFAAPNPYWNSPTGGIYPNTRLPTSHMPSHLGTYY
Method in brief: as §1

ELF1 = ELF1 (Homo sapiens, UniProt P32519 1-619)
ELF1, sequence (P32519 whole entry): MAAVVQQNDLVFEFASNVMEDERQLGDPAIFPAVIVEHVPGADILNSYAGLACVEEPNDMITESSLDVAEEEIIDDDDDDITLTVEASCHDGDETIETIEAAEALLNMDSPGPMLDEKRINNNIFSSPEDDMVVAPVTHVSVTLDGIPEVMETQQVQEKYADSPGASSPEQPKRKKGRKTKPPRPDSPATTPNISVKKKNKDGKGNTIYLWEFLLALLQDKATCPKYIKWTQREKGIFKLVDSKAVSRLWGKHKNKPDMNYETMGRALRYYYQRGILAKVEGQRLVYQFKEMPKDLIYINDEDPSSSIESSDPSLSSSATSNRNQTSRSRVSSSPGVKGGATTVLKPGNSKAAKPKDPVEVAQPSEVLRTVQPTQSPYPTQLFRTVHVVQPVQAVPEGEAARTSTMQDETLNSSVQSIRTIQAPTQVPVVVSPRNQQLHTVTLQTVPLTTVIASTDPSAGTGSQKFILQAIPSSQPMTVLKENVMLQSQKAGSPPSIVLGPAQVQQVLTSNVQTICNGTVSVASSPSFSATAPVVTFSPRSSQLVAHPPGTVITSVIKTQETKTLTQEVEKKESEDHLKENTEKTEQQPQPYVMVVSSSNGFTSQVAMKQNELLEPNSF
Method in brief: as §1

EHF = target: T5, EHF (Homo sapiens, UniProt Q9NZC4 1-300)
T5 sequence: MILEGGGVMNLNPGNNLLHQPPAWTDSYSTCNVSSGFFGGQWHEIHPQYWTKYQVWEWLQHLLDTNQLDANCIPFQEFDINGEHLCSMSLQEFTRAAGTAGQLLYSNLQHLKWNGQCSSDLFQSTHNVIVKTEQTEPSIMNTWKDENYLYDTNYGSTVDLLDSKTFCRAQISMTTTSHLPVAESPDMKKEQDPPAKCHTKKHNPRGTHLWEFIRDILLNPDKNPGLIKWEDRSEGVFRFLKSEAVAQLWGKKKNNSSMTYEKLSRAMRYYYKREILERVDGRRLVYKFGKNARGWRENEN
Method in brief: as §1

SPI1 = SPI1 (Homo sapiens, UniProt P17947 1-270)
Method in brief: as §1

SPIB = SPIB (Homo sapiens, UniProt Q01892 1-262)
SPIB, sequence (Q01892 whole entry): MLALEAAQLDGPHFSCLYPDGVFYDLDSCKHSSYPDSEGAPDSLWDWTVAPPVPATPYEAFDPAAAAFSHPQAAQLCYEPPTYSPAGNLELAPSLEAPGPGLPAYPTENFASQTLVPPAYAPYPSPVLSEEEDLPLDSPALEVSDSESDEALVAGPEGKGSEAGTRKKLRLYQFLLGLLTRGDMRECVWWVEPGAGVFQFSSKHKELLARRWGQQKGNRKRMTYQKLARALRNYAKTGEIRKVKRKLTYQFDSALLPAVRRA
Method in brief: as §1

ELK3 = target: T6, ELK3 (Homo sapiens, UniProt P41970 1-407)
T6 sequence: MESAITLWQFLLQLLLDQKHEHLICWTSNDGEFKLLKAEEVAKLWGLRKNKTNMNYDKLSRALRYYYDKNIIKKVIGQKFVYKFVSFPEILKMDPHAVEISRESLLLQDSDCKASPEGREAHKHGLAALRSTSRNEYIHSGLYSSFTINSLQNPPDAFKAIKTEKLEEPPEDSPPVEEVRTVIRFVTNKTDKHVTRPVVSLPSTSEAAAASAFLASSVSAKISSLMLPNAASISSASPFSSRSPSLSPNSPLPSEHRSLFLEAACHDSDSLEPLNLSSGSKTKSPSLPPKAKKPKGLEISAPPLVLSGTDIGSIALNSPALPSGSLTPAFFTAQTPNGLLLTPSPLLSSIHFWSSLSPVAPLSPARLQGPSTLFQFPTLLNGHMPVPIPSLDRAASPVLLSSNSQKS
Method in brief: as §1

| Sequence | binding signal (FLI1) | binding signal (ELK1) | binding signal (GABPA) | binding signal (ERG) | binding signal (ELF1) | binding signal (EHF) | binding signal (SPI1) | binding signal (SPIB) | binding signal (ELK3) |
| --- | --- | --- | --- | --- | --- | --- | --- | --- | --- |
| AAGCTC | 1.22 fold enrichment (6-mer frequency, TF over GST control) | 1.22 fold enrichment (6-mer frequency, TF over GST control) | 1.25 fold enrichment (6-mer frequency, TF over GST control) | 1.17 fold enrichment (6-mer frequency, TF over GST control) | 1.2 fold enrichment (6-mer frequency, TF over GST control) | 1.15 fold enrichment (6-mer frequency, TF over GST control) | 1.12 fold enrichment (6-mer frequency, TF over GST control) | 1.11 fold enrichment (6-mer frequency, TF over GST control) | 1.09 fold enrichment (6-mer frequency, TF over GST control) |
| ATCCCA | 1.07 fold enrichment (6-mer frequency, TF over GST control) | 1.14 fold enrichment (6-mer frequency, TF over GST control) | 1.15 fold enrichment (6-mer frequency, TF over GST control) | 1.2 fold enrichment (6-mer frequency, TF over GST control) | 1.22 fold enrichment (6-mer frequency, TF over GST control) | 1.15 fold enrichment (6-mer frequency, TF over GST control) | 1.03 fold enrichment (6-mer frequency, TF over GST control) | 1.05 fold enrichment (6-mer frequency, TF over GST control) | 1.2 fold enrichment (6-mer frequency, TF over GST control) |
| CTTACC | 1.21 fold enrichment (6-mer frequency, TF over GST control) | 1.22 fold enrichment (6-mer frequency, TF over GST control) | 1.26 fold enrichment (6-mer frequency, TF over GST control) | 1.24 fold enrichment (6-mer frequency, TF over GST control) | 1.24 fold enrichment (6-mer frequency, TF over GST control) | 1.17 fold enrichment (6-mer frequency, TF over GST control) | 1.34 fold enrichment (6-mer frequency, TF over GST control) | 1.32 fold enrichment (6-mer frequency, TF over GST control) | 1.26 fold enrichment (6-mer frequency, TF over GST control) |
| TCCATC | 1.28 fold enrichment (6-mer frequency, TF over GST control) | 1.28 fold enrichment (6-mer frequency, TF over GST control) | 1.15 fold enrichment (6-mer frequency, TF over GST control) | 1.17 fold enrichment (6-mer frequency, TF over GST control) | 1.29 fold enrichment (6-mer frequency, TF over GST control) | 1.2 fold enrichment (6-mer frequency, TF over GST control) | 1.19 fold enrichment (6-mer frequency, TF over GST control) | 1.16 fold enrichment (6-mer frequency, TF over GST control) | 1.28 fold enrichment (6-mer frequency, TF over GST control) |
| CGTTCC | 1.43 fold enrichment (6-mer frequency, TF over GST control) | 1.35 fold enrichment (6-mer frequency, TF over GST control) | 1.29 fold enrichment (6-mer frequency, TF over GST control) | 1.45 fold enrichment (6-mer frequency, TF over GST control) | 1.44 fold enrichment (6-mer frequency, TF over GST control) | 1.42 fold enrichment (6-mer frequency, TF over GST control) | 1.44 fold enrichment (6-mer frequency, TF over GST control) | 1.54 fold enrichment (6-mer frequency, TF over GST control) | 1.46 fold enrichment (6-mer frequency, TF over GST control) |
| TTGCAA | 1.14 fold enrichment (6-mer frequency, TF over GST control) | 1.28 fold enrichment (6-mer frequency, TF over GST control) | 1.2 fold enrichment (6-mer frequency, TF over GST control) | 1.08 fold enrichment (6-mer frequency, TF over GST control) | 1.18 fold enrichment (6-mer frequency, TF over GST control) | 1.2 fold enrichment (6-mer frequency, TF over GST control) | 1.04 fold enrichment (6-mer frequency, TF over GST control) | 1.15 fold enrichment (6-mer frequency, TF over GST control) | 1.29 fold enrichment (6-mer frequency, TF over GST control) |
| TAATGT | 1.15 fold enrichment (6-mer frequency, TF over GST control) | 1.02 fold enrichment (6-mer frequency, TF over GST control) | 1.08 fold enrichment (6-mer frequency, TF over GST control) | 1.09 fold enrichment (6-mer frequency, TF over GST control) | 1.11 fold enrichment (6-mer frequency, TF over GST control) | 1.07 fold enrichment (6-mer frequency, TF over GST control) | 1.06 fold enrichment (6-mer frequency, TF over GST control) | 1.05 fold enrichment (6-mer frequency, TF over GST control) | 1.09 fold enrichment (6-mer frequency, TF over GST control) |
| ACAATG | 1.1 fold enrichment (6-mer frequency, TF over GST control) | 1.06 fold enrichment (6-mer frequency, TF over GST control) | 1.17 fold enrichment (6-mer frequency, TF over GST control) | 1.14 fold enrichment (6-mer frequency, TF over GST control) | 1.15 fold enrichment (6-mer frequency, TF over GST control) | 1.09 fold enrichment (6-mer frequency, TF over GST control) | 1.06 fold enrichment (6-mer frequency, TF over GST control) | 1.16 fold enrichment (6-mer frequency, TF over GST control) | 1.08 fold enrichment (6-mer frequency, TF over GST control) |
